The list is not random: actives were taken first. Their share in the collection is about 3.4%.
EWS-Fli block = blocks EWS/Fli oncoprotein-driven transcription | inhibition, % at 12.6 µM | AID 651661 | A673 NR0B1-luciferase reporter, viability-normalised | 350,000 tested, 0.67% active;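 active = mean inhibition of at least 50% after viability correction, with every replicate also passing that limit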;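 also: firefly luciferase signal divided by Alamar Blue viability fluorescence both relative to DMSO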
PGC1a acetyl inh = lowers PGC1a acetylation signal in U2OS cells; AlphaScreen anti-acetyl-lysine; with virally co-expressed GCN5 acetyltransferase; inhibition, % at 15.6 µM; 350,000 tested, 0.17% active;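 active = every replicate shows inhibition of at least 40%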
PAX8 reporter = PAX8 transcriptional activity inhibition. AID 652154. inhibition, % at 12.6 µM. RMG-I TPO-luciferase reporter, SteadyGlo, 24 h. 360,000 tested, 1.2% active;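 active = mean replicate inhibition at least 60% with every replicate also reaching 60%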;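 also: luciferase light reporting Pax8 driven TPO promoter activity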
LGR2 antag = Drosophila LGR2 receptor signaling inhibition | HEK293 LGR2, CRE-luciferase, bursicon-stimulated, 4 h | inhibition, % at 9.99 µM | 380,000 tested, 0.35% active;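 active = drop in luminescence signal, shown as inhibition above about 50% in the replicate tests, limit read from the data, passing the limit was not always enough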;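 also: agonist challenge used bursicon conditioned medium at about half maximal strength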
Ecoli rRNA inh = selective bacterial rRNA inhibition in E. coli. E. coli WT GFP vs humanized-ribosome RFP mutants, fluorescence, 24 h; hits give low values; DMSO median 0, no signal -100. GFP signal change (wild-type ribosome), % (test concentration not listed). 350,000 tested, 1.6% active. AID 720706;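 active = significant combined selectivity score with lowered wild-type GFP, culture density cut under 30%, mutant RFP and density less affected; inactive = any of these conditions unmet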
SIRT5 inh = sirtuin-5 (human) deacylase inhibition | Q9NXA8 | Purified SirT5, succinyl-peptide AMC, trypsin-coupled fluorescence | 330,000 tested, 1.1% active | inhibition, % at 15 µM; in the data active = inhibition above about 15%
Target sequence (Q9NXA8 whole entry, looked up): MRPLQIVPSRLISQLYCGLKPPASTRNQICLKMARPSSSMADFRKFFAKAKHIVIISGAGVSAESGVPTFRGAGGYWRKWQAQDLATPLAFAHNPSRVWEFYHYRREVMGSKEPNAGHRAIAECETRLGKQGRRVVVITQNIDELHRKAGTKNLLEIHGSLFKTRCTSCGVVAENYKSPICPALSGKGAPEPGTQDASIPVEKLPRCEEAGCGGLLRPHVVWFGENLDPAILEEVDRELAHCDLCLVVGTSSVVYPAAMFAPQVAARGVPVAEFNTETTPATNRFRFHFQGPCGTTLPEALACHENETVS
Of the large screens only hits and unclear results are named; the others gave an inactive call; ! = a repeat was not active.

COc1ccccc1NC(=O)/C=C/c1ccc(OC)c(S(=O)(=O)N2CCOCC2)c1	none
C[C@H]1CN([C@@H](C)CO)C(=O)c2c(c3ccccc3n2C)-c2ccccc2CO[C@H]1CN(C)CC1CCCCC1	none (no result: EWS-Fli block, PGC1a acetyl inh, PAX8 reporter, LGR2 antag, SIRT5 inh)
CC(C)N1CCN(Cc2cnc(-c3ccccc3)s2)CC1CCO (stereo not given)	SIRT5 inh 22
Clc1ccc(-c2nc3ccc(Br)cn3c2Cc2ccsc2)cc1	Ecoli rRNA inh -23
Cc1ccc(N=Nc2cc(C)ccc2O)c(C)c1	none
O=C1CN(S(=O)(=O)Cc2ccccc2)C[C@@H]2[C@@H](c3ccc(C#CCC4CCCC4)cc3)[C@@H](CO)N12	PAX8 reporter 98.6 (no result: LGR2 antag, Ecoli rRNA inh)
O=C1CCCC(O)=C1N=Nc1ccc2c(c1)OCO2	PGC1a acetyl inh inconclusive
Cc1ccc(NC(=O)c2cc(S(=O)(=O)NCCC3=CCCCC3)ccc2F)cc1	PAX8 reporter 64
CC(C)C[C@H]1CN([C@@H](Cc2ccc(O)cc2)CN2CCC[C@H]2CN2C(=O)C(=O)NC[C@@H]2Cc2ccc(O)cc2)C(=O)C(=O)N1CCc1ccccc1	Ecoli rRNA inh -28 (no result: PGC1a acetyl inh)
Cc1ccc(C(=O)N/N=C/c2ccc(OC(=O)c3ccccc3Cl)cc2)cn1	none (no result: PGC1a acetyl inh)
CC(=O)c1ccc(NC(=S)NC(C)c2ccc(Cl)cc2Cl)cc1 (stereo not given)	Ecoli rRNA inh -48.5
COc1ccc(S(=O)(=O)N(C)C[C@@H]2OCCCC[C@H](C)Oc3ccc(NS(=O)(=O)c4ccc(C)cc4)cc3C(=O)N([C@H](C)CO)C[C@@H]2C)cc1	SIRT5 inh 24
CC1CN(C(=O)COC(=O)c2cccc(S(=O)(=O)N3CCc4ccccc43)c2)CC(C)O1 (stereo not given)	none (no result: PGC1a acetyl inh)
Cc1cc(Cl)ccc1NC(=O)COC(=O)c1cc([N+](=O)[O-])ccc1N1CCOCC1	none (no result: PGC1a acetyl inh)
O=C(CCN1CCN(c2ccccc2F)CC1)c1ccc(Br)cc1	none (no result: EWS-Fli block, PAX8 reporter, LGR2 antag, Ecoli rRNA inh, SIRT5 inh)
CCCC(=O)Nc1ccc2c(c1)C(=O)N(C)C[C@@H](OC)[C@@H](C)CN(CCc1ccccc1)[C@H](C)CO2	none (no result: PAX8 reporter)
C[C@@H]1CN([C@@H](C)CO)C(=O)c2cccc(NC(=O)Nc3ccc(C(F)(F)F)cc3)c2O[C@@H]1CN(C)Cc1ccccc1	none (no result: PAX8 reporter)
Fc1cc(F)c(C2SCCN2C(=S)Nc2cccc(C(F)(F)F)c2)c(F)c1 (stereo not given)	none
COc1ccc(OC)c(NC(=O)COC(=O)c2c3c(nc4ccccc24)CCCC3)c1	LGR2 antag 71, Ecoli rRNA inh -28 (no result: PAX8 reporter)
O=C(c1cccc(F)c1)N1CC(=O)N2[C@H](CO)[C@H](c3ccc(-c4ccccc4F)cc3)[C@H]2C1	none
C[C@@H]1CN([C@H](C)CO)C(=O)CCCn2nncc2CO[C@H]1CN(C)S(=O)(=O)c1cn(C)cn1	PGC1a acetyl inh 105.5
COc1ccc(Cn2c(-c3ccc(OC)cc3)nc3ccccc32)cc1	none (no result: PAX8 reporter)
COc1cccc(NC(=O)N(C)C[C@@H]2Oc3ncc(C#Cc4ccncc4)cc3C(=O)N([C@@H](C)CO)C[C@@H]2C)c1	none
CC(=Cc1ccccc1)C=C1SC(=S)N(CCCC(=O)Nc2ccc(C(=O)O)cc2)C1=O	Ecoli rRNA inh -23, SIRT5 inh 27 (no result: PGC1a acetyl inh)
CC1CCC(C(C)C)C(OC(=O)Cn2c(-c3ccc(Br)cc3)[n+](C)c3ccccc32)C1 (stereo not given)	PAX8 reporter 100.4, LGR2 antag 77.8
Cc1ccc(S(=O)(=O)Nc2ccc3c(c2)C(=O)N([C@H](C)CO)C[C@@H](C)[C@@H](CN(C)S(=O)(=O)c2ccc(F)cc2)OCCCC[C@H](C)O3)cc1	none
CC(C)Cc1nc2oc3c(NCC4CCCO4)ncnc3c2c2c1CCC2 (stereo not given)	PAX8 reporter 81.6 (no result: EWS-Fli block, LGR2 antag, Ecoli rRNA inh, SIRT5 inh)
C[C@@H]1CCCCO[C@H](CN(C)S(=O)(=O)c2ccc(Cl)cc2)[C@@H](C)CN([C@H](C)CO)C(=O)c2cc(NC(=O)Nc3ccc(F)cc3)ccc2O1	SIRT5 inh 15.7
C[C@@H]1CN([C@H](C)CO)C(=O)c2c(c3ccccc3n2C)-c2ccccc2CO[C@H]1CN(C)Cc1cccc2c1OCCCO2	SIRT5 inh 23
CN(C)CCCNC(=O)C[C@H]1CC[C@@H]2[C@H](COc3ccc(NC(=O)c4ccccc4F)cc3C(=O)N2C)O1	none
O=C(Cc1ccccc1)N1CC[C@H]2[C@H](CO)Nc3ccc(-c4cccc(F)c4)cc3[C@H]21	none
O=S(=O)(NC[C@H]1CC[C@@H]2[C@@H](CN2Cc2cccc(-c3ccccn3)c2)O1)c1ccccc1	none (no result: LGR2 antag, Ecoli rRNA inh)
Cc1ccccc1S(=O)(=O)N1C[C@@H](O)COC[C@H]2O[C@H](CC(=O)NCCc3ccccc3)CC[C@@H]21	none
COc1ccc(/C=C2\SC(=S)N(CCCC(=O)N3CCOCC3)C2=O)cc1	none (no result: EWS-Fli block, PGC1a acetyl inh)
COc1ccc(C(=O)Nc2ccc(Nc3ccccc3)cc2)cc1[N+](=O)[O-]	Ecoli rRNA inh -15
CSc1ccccc1NC(=O)CN(C)CC(=O)Nc1ccc(S(=O)(=O)N2CCCC2)cc1	none
CCOC(=O)c1cnc2ccc(C(=O)OC)cc2c1NCCN1CCOCC1	Ecoli rRNA inh -27.0 (no result: PGC1a acetyl inh, PAX8 reporter)
O=C(/C=C/c1c(Cl)nc2ccccn12)Nc1ccc(F)cc1	PAX8 reporter 111 (no result: LGR2 antag)
CC(=O)Nc1ccc(Sc2ccc([N+](=O)[O-])o2)cc1	EWS-Fli block 61, PAX8 reporter 114
CCCC(=O)Nc1ccc2c(c1)C(=O)N(C)[C@@H]1CC[C@@H](CC(=O)Nc3ccccc3)O[C@@H]1CO2	none
CCC(CC)C(=O)NCCc1cc2ccc(C)cc2[nH]c1=O	Ecoli rRNA inh -14.2
O=C1CC(=Nc2ccc([N+](=O)[O-])cc2)NN1c1c(Cl)cc(Cl)cc1Cl	SIRT5 inh 17 (no result: PGC1a acetyl inh)
O=C(O)COc1ccccc1/C=C1\SC(=S)N(NC(=O)c2ccccc2O)C1=O	SIRT5 inh 21
CCc1ccccc1NC(=O)c1ccc(OCc2c(C)noc2C)cc1	Ecoli rRNA inh -20
O=C1N[C@H](Cc2ccccc2)COCc2cnnn2CC[C@@H]1Cc1cccc(Cl)c1	none (no result: EWS-Fli block, PGC1a acetyl inh, PAX8 reporter, LGR2 antag, SIRT5 inh)
CC(C)Oc1ccc(C(CC(=O)O)NC(=O)Cc2ccc(Cl)cc2)cc1 (stereo not given)	none
Cc1cc(NC(=O)NC(=O)c2ccccc2NC(=O)CN(C)C)ccc1Oc1ncc(Br)cn1	EWS-Fli block 58 (no result: SIRT5 inh)
COc1ccc(NC(=O)N(C)C[C@@H]2Oc3cc(C#CCN(C)C)ccc3S(=O)(=O)N([C@@H](C)CO)C[C@H]2C)cc1	none (no result: PAX8 reporter)
Cc1ccc(NS(=O)(=O)c2ccc3c(c2)NC(=O)CCS3)cc1C	Ecoli rRNA inh -26 (no result: EWS-Fli block)
CN1CCN(C(=O)C2=C[C@H](C3CCCCC3)C[C@H](OCc3ccc(CO)cc3)O2)CC1	SIRT5 inh 30!
O=C(NC1CCCCCCC1)c1cc(F)c(F)cc1Cl	none (no result: PGC1a acetyl inh)
COc1ccc(C(=O)CCN2CCN(c3ccccc3F)CC2)cc1	PAX8 reporter 77.7

Screens deposited in PubChem by Broad Institute.
